Experimental data as given in PubChem BioAssay AID743445 (Broad Institute, 2014).
The whole screen tested about 310,000 compounds, of which about 1,700 (0.55%) were called active. No stated cut-off is given here; in the data, active means inhibition above about 50%; inactive means the rest. The entries come from a sample that favours actives as a whole.

biological target: Histone-lysine N-methyltransferase NSD2 (Homo sapiens) (UniProt O96028); test: NSD2 histone methyltransferase inhibitors, primary screen, biochemical, AlphaScreen, single concentration, set 2 (AID 743445); conditions: NSD2 peptide methylation, 120 min, at 12.5 µM, hits give high values
Sequence (O96028 whole entry, looked up): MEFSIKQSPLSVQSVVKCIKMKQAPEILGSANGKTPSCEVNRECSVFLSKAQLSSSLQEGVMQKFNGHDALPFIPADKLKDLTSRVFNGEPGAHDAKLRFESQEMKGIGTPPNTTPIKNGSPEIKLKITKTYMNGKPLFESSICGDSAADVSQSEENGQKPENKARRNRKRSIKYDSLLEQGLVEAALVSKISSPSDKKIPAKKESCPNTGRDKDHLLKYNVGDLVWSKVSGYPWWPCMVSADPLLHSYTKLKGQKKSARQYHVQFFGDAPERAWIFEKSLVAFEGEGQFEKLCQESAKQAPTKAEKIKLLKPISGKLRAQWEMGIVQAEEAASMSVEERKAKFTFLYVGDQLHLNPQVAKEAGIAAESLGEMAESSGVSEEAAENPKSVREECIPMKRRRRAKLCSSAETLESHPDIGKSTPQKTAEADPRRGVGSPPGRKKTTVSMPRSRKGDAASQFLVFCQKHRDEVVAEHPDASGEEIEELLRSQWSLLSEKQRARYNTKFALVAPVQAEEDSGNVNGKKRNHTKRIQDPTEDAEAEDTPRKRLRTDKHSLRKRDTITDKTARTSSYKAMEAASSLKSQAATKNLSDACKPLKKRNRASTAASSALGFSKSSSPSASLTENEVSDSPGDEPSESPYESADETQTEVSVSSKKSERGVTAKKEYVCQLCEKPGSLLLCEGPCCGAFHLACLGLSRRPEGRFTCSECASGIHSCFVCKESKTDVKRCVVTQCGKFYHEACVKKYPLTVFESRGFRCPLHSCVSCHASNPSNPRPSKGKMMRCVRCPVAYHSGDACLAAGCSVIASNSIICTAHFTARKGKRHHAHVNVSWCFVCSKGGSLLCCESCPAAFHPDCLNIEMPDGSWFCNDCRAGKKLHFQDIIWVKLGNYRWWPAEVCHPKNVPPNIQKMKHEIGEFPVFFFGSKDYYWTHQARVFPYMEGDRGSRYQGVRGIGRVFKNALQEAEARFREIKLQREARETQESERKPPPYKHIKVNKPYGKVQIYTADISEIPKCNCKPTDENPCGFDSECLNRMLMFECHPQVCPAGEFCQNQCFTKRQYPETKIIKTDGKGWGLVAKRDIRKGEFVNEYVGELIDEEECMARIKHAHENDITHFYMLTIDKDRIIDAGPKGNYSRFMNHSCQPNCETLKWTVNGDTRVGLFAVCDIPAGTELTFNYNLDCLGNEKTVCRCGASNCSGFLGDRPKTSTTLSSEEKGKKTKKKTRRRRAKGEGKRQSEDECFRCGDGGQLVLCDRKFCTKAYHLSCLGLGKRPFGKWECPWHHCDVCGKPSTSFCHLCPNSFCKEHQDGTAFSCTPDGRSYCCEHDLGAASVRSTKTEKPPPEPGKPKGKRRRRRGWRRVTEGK

Compound	inhibition
Cc1cc(N2C(=O)C3CCCN3C2c2ccc(Cl)c(Cl)c2)no1 (stereo not given)	84.4% (active)
CO[C@H]([C@H](C)/C=C/N(C)C=O)[C@@H](C)C(=O)CC[C@H](C)[C@H](O)[C@H](C)[C@H]1OC(=O)/C=C/C(C)=C/[C@H](O)[C@H](OC)C[C@@H]2C=CC[C@@H](C[C@H](OC)[C@@]3(CO3)[C@@H](OC)C[C@@H](OC)[C@@H]1C)O2	-2.92% (inactive)
CCC(C)(O)C(=O)OC1C(=O)OC2CC3C(C)=CC(=O)C(O)C3(C)C3C4(O)OCC23C1C(C)C4O (stereo not given)	-0.572% (inactive)
O=C1NC(=O)C(Cc2ccccc2)C(=O)N1	-1.35% (inactive)
O=C1NC(=O)C(CCOc2ccccc2)(CCc2ccccc2)C(=O)N1	1.16% (inactive)
COc1ccc(CN2C(=O)NC(=O)/C(=C\c3ccc(OC)c(OC)c3OC)C2=O)cc1	1.88% (inactive)
COc1cccc(N2C(=O)NC(=O)/C(=C\c3ccc([N+](=O)[O-])s3)C2=O)c1	59% (active)
O=C1NC(=O)N(c2ccc(F)cc2)C(=O)/C1=C/c1ccc2c(c1)CCCN2Cc1ccccc1	16.6% (inactive)
CC(=CCOc1ccc2ccc(=O)oc2c1)C1=CC(=O)C(C)(C)O1	0.448% (inactive)
O=P(OC1=CCCCC1)(c1ccccc1)c1ccccc1	1.12% (inactive)
Cc1cc(/C=C2/C(=O)NC(=O)N(Cc3ccco3)C2=O)c(C)n1-c1ccc(C(=O)O)cc1	36.8% (inactive)
C[C@]12CCCCC1=CC(=O)C1C2CC[C@@]2(C)C1C[C@@H](F)[C@@H]2O (stereo not given in full)	-1.58% (inactive)
O=c1c2ccccc2nc(CBr)n1-c1ccc(Cl)cc1	-1.22% (inactive)
Cc1ccccc1N1C(=O)NC(=O)/C(=C\c2cc(C)n(C)c2C)C1=O	5.19% (inactive)
COc1ccc(C2C=C(C)Oc3c2c(=O)oc2ccccc32)cc1OC (stereo not given)	1.06% (inactive)
CC(=O)OC1C2(CC3N4C(=O)C5(CO)SSC4(CC31O)C(=O)N5C)OC(C)C(C)(C)C2=O (stereo not given)	133% (active)
Cc1c(C(=O)O)cccc1-n1c(C)cc(/C=C2\C(=O)NC(=O)N(c3ccc4c(c3)OCO4)C2=O)c1C	65.9% (active)
CCN1C(=O)NC(=O)C2(CCCC2)C1=O	27.8% (inactive)
O=C1NC(=O)N(c2ccccc2)C(=O)/C1=C/c1ccc([N+](=O)[O-])s1	73.4% (active)
O=C(c1ccccc1)C(O)(CN1CCCCC1)c1ccccc1 (stereo not given)	1.13% (inactive)
O=c1c2ccccc2[nH]c(=S)n1-c1cccc(Cl)c1	-7.59% (inactive)
COc1cccc(N2C(=O)NC(=O)/C(=C\c3cn(C)c4ccccc34)C2=O)c1	1.25% (inactive)
CC12CCC(O)CC1CCC1C2CCC2(C)C(C(=O)CC(O)C(F)(F)F)CCC12 (stereo not given)	-0.54% (inactive)
c1cc2c(c(NC3=NCCCS3)c1)CCCC2	8.89% (inactive)
CC(=O)C1(O)CCC2C3CCC4=C(Cl)C(=O)CCC4(C)C3CCC21C (stereo not given)	-5.24% (inactive)
